Shown are actives, neighbours in structure and some others; about 1.1% of the full set was active somewhere.
gsp agonist: qHTS for Agonist of gsp, the Etiologic Mutation Responsible for Fibrous Dysplasia/McCune-Albright Syndrome: qHTS | gsp mutant cells, cAMP HTRF, 30 min | Potency, µM (doses to about 76.9 µM), for the others: at the top dose activation (cAMP increase), most hits filed as activators | 340,000 compounds, 0.13% hits; active means well fitted activation curve with a large enough effect; inconclusive means small, poorly fitted or top-dose-only effect, or another doubt; inactive means no such curve, though single readings can be large or run the other way; cell line not stated here;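 further: phosphodiesterase inhibitor Ro 20-1724 added with compounds to block cAMP breakdown; potency means the concentration at half of the fitted maximal effect; nearly all actives have a fitted effect of over 60% in size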
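Cells stably selected in G418 were plated at 2000/well, grown 16-24 hr, then given compounds in DMSO with the PDE inhibitor […] (300 uM solution added) for 30 min at 37C; cAMP was read by HTRF.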
RXFP1 ag: qHTS Assay for Agonists of the Relaxin Receptor RXFP1 | Relaxin receptor 1 (Homo sapiens), Q9HBX9 | Potency, µM (titrated, usually from 57.5 µM), for the others: at the highest dose activation, hits mostly activators | 370,000 compounds, 0.3% hits | HEK293T-RXFP1 cAMP TR-FRET, 30 min; response scale: percent of porcine relaxin response, buffer zero | AID 2676, 2010; further: potency means the concentration at half of the fitted maximal effect; on the % scale 0 is the no-effect control and ±100 the full control effect; nearly all actives have a fitted effect of over 60% in size
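HEK293T cells stably expressing RXFP1 were pretreated with the PDE4 inhibitor Ro 20174, exposed to compounds for 30 min at 37C, lysed, and cAMP was read by TR-FRET. Data normalized to buffer (basal) and 29 nM porcine relaxin (100%).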
Integrin act MD: qHTS for Activators of Integrin-Mediated Alleviation for Muscular Dystrophy; alpha7betagal myoblasts, beta-gal FDG fluorescence, 48 h; Potency, µM (titrated, usually from 38.3 µM), for the others: top-dose activation, actives largely listed as activators; 350,000 compounds, 0.064% hits; AID 624291, 2012;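 further: potency means the concentration at half of the fitted maximal effect; 100% = response of the positive control SU9516; nearly all actives have a fitted effect of over 60% in size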
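alpha7betagal+/- myoblasts (passage 13, 250/well) treated 48 h at 37C with compounds at 1:260 dilution of DMSO stock. Lysed, then beta-galactosidase activity read as FDG fluorescence (ex 480/em 540) after 30 min, with pre-read for autofluorescence.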
ASM inhibitor: Inhibitors of Secretory Acid Sphingomyelinase (S-ASM): qHTS; Sphingomyelin phosphodiesterase (Homo sapiens), P17405; placental ASM, HMU-PC fluorogenic substrate, 60 min; Potency, µM (top dose mostly 57.5 µM), for the others: at the highest dose activity change, negative = inhibition, most hits filed as inhibitors; 340,000 compounds, 0.006% hits; AID 504937, 2011; further: potency means the concentration at half of the fitted maximal effect
Target sequence (P17405 47-631 limits assumed): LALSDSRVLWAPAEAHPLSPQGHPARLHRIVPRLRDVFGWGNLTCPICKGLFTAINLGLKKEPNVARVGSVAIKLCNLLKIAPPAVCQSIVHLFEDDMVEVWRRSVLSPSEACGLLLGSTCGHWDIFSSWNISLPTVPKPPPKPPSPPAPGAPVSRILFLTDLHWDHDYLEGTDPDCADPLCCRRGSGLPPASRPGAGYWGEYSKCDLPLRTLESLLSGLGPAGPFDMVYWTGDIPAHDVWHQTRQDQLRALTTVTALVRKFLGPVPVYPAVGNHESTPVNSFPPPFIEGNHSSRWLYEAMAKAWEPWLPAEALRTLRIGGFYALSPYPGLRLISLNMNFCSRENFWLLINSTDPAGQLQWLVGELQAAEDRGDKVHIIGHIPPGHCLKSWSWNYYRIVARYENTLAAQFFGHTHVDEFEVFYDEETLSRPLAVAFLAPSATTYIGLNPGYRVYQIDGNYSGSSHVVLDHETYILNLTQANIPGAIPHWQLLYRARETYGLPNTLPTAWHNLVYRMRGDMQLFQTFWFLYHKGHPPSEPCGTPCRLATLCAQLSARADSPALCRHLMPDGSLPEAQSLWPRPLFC
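Fluorogenic HMU-PC substrate (9 uM final) is turned over by placental ASM in 60 min at 37 C after a 10 min compound preincubation. Reaction ended by alkaline stop (pH 10), with fluorescence read at 386/447 nm.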
gsp antagonist: qHTS for Antagonists of gsp, the Etiologic Mutation Responsible for Fibrous Dysplasia/McCune-Albright Syndrome: qHTS | 340,000 compounds, 0.4% hits | gsp-mutant cells, cAMP HTRF, 30 min | Potency, µM (highest dose often 76.9 µM), for inactives: at the top dose activity change, negative = inhibition, hits mostly inhibitors | AID 624288, 2012; calls by dose curve; cell line not stated here;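 further: intracellular cAMP measured with PDE inhibitor Ro 20-1724 present during compound exposure; potency means the concentration at half of the fitted maximal effect; on the % scale 0 is the no-effect control and ±100 the full control effect; nearly all actives have a fitted effect of over 65% in size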
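HTRF cAMP measurement after 30 min RT detection following 30 min, 37C compound treatment alongside […] (added as 300 uM solution) in G418-selected cells seeded at 2000/well and grown 16–24 h.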
RXFP1 antagonist: qHTS Assay for Antagonists of the Relaxin Receptor RXFP1; HEK293-RXFP1, relaxin-stimulated cAMP HTRF, 30 min; stronger effect = lower value; activity change, negative = inhibition, % at 57.5 µM; 350,000 compounds, 0.59% hits;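 active means activity change of -60% or lower, but not beyond a set lower limit; inconclusive means change between -60% and -40%, or beyond the set limit; inactive means change above -40%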; further: on the % scale 0 is the no-effect control and ±100 the full control effect
The depositor's hits bear a star; i = inactive; ? = inconclusive; . = not tested or not shown; [ ] = dose if it differs, or a comment. Unless noted, the call rests on the fitted dose curve; in most records, active means well fitted curve in the direction sought with a large enough effect; inconclusive means small, poorly fitted or top-dose-only effect, or another doubt; inactive means no such curve, though single readings can be large; an effect the other way counts as inactive or inconclusive.

SMILES	gsp agonist	RXFP1 ag	Integrin act MD	ASM inhibitor	gsp antagonist	RXFP1 antagonist
COC(=O)/C=C\C(=O)OC	.	.	.	.	.	-7
CC(=O)N1CCN(c2ccc(O)cc2)CC1	.	.	.	.	.	4
Cc1sc2ncnc(N3CCC(C(=O)NNC(=O)COc4ccc(Br)cc4)CC3)c2c1C	-17%[15.4 µM]	1%	?	-15%	32µM*	-19
COc1ccc(S(=O)(=O)Cc2ccc(C(=O)NC3CCCCCC3)o2)cc1	10%	2%	2%	-2%	-9%	-102*
COC(=O)c1ccc(NC(=O)c2c(NCc3ccc(C)o3)sc3c2CCCC3)cc1	.	0%	.	.	.	-37
COc1ccc2nc(SCc3ncc(C)c(OC)c3C)[nH]c2c1	.	.	.	.	.	-3
N#C/C(=N\Nc1ccc(Cl)c(Cl)c1)C(=O)C1CC1	-24%	2%	-61%	-22%	25µM*	-36
Cc1cc(C)cc(N(C(=O)c2snc(C(N)=O)c2N)C(C(=O)NCC2CCCO2)c2ccc(C)o2)c1 (centres undefined)	0%	0%	0%	i	-16%	-61*
COc1ccc(-c2cn[nH]c2-c2ccc(OCc3ccc(F)cc3)cc2O)cc1OC	-31%[15.4 µM]	2%	-19%	-9%	-16%	-73*
O=C(CCN1C(=O)/C(=C/c2cccs2)SC1=S)Nc1cccc(O)c1	-39%	-5%	-10%	-7%	40µM*	?
Cc1nc(C2CCCCC2)c(-c2ccc(S(N)(=O)=O)c(F)c2)o1	.	.	.	.	.	-17
CC(=O)OCC(=O)C12OC(C)(C)OC1CC1C3CC=C4CC(O)CCC4(C)C3CCC12C (centres undefined)	22%	.	-2%	-2%	2%	-18
CCc1c(C)sc2c1CCN(Cc1ccccc1F)C2c1ccccc1 (centres undefined)	.	4%	.	.	.	-20
COc1ccc(C(CCNCc2ccc(N(C)C)cc2)c2ccccc2)cc1 (centres undefined)	-28%	1%	-75%	-3%	1%	-37
COc1ccc(OCC(O)CN2CCNCC2)cc1 (centres undefined)	8%[15.4 µM]	0%	4%	-1%	2%	-1
C/C(=N\NC(=O)Cc1ccc(Cl)cc1)c1ccccc1O	-39%	0%	-14%	-2%	-6%	-6
Cc1ccc(-c2nnc(Nc3ccc(F)cc3)c3ccccc23)cc1S(=O)(=O)NC(C)C	.	4%	.	.	.	0
Cc1cccc(N=C2NC(=O)/C(=C/C=C/c3ccco3)S2)c1C	0%	1%	-28%	-22%	-7%	-77*
Cc1cc(SCC(=O)N/N=C/c2ccc(O)c(O)c2)nc2ccccc12	-28%	-3%	-18%	-3%	-24%	-67*
Cc1ccc(C(C)C)c(OCC(=O)Nc2nc3c(s2)CCCC3)c1	.	-1%	.	.	.	-85*
Cn1c(=O)c2c(nc(CCC3CCCC3)n2C)n(C)c1=O	11µM*	.	4%	0%	23%	5
O=C(CN1C(=O)CSc2ccc(S(=O)(=O)N3CCOCC3)cc21)N1CCCCC1	?	13%	16%	-2%	1%	17
CCCCNc1c(-c2ccc(SC3CCCCC3)c(OC)c2)nc2ccc(C)cn12	.	.	-38%	i	-3%	.
CCn1c(SCCN2CCOCC2)nc2c1c(=O)n(C)c(=O)n2C	29%[15.4 µM]	?	-1%	-1%	0%	6
CC(=O)c1c(C)[nH]c(C(=O)COC(=O)CNS(=O)(=O)c2ccccc2)c1C	-7%	1%	39%[7.66 µM]	-1%	-21%	-13
SMILES	gsp agonist	RXFP1 ag	Integrin act MD	ASM inhibitor	gsp antagonist	RXFP1 antagonist
N#Cc1c(NCc2ccccc2)ccnc1NCc1cccnc1	12%	3%	0%	2%	-9%	-2
CC(C)C(O)(c1ccccc1)C(CN1CCOCC1)c1ccccc1 (centres undefined)	14%	2%	7%	3%	0%	-12
CCOc1ccc(CCNC(=O)CSc2nc3ccccc3nc2Cc2ccc(C)cc2)cc1OCC	.	14µM*	.	.	.	2
COc1cccc(C(=O)Nc2ccc(NC(=O)C3C4C=CC(C4)C3C(=O)O)cc2)c1 (centres undefined)	4%	-1%	-9%	1%	5%	5
CN1CC(=O)N(CC(=O)N2N=C(c3ccc(Cl)cc3)CC2c2ccco2)C1=O (centres undefined)	-2%[15.4 µM]	0%	15%	2%	0%	-9
Cc1ccc(C)c(NC(=O)NCCN2CCCCC2)c1	-8%	1%	22%	0%	5%	-77*
CCOCCCNC(=O)c1ccc(Cn2c(=S)[nH]c3c([nH]c4ccc(OC)cc43)c2=O)cc1	12%	2%	2%	4%	-1%	-36
CSc1ccc(CN2CCC(CO)(Cc3ccc(Cl)cc3)CC2)cc1	-3%	-1%	-55%	0%	19%	-81*
COc1ccccc1NS(=O)(=O)c1cccc(NC(=O)Nc2cccc(Cl)c2)c1	-12%	-1%	-62%	-20%	32µM*	?
O=C1CC(=O)Nc2cc(S(=O)(=O)N3CCN(c4ccc([N+](=O)[O-])cc4)CC3)ccc2N1	3%	-4%	-1%	2%	1%	-9
Cc1ccc(S(=O)(=O)N2CCOCC2)cc1NC(=O)COc1ccc(C(=O)c2ccccc2)cc1	7.9µM*	-3%	-18%	-4%	25µM*	-21
CCc1ccc(/C=C2/Sc3ccccc3N(CC(=O)NCCCN3CCOCC3)C2=O)cc1	-3%	0%	-4%	-13%	18%	-10
COC(=O)c1ccc(CCc2cc(O)ccc2O)cc1	20%	.	-49%	-2%	6%	-72*
CCOC(=O)c1c(NC(=O)COc2cccc3c2CCN(C)C3=O)sc2c1CCC2	-40%	0%	0%	-1%	14µM*	15
O=C(NC1CC1)c1ccc(-n2cccc2)cc1	5%[15.4 µM]	2%	?	-1%	9%	-3
COc1cc(NC(=O)CN2C(=O)c3ccccc3S2(=O)=O)cc(OC)c1	-11%	0%	-44%	-1%	-4%	-14
O=S(=O)(NC(=NC1CCCCC1)c1ccccc1F)c1ccccc1	-36%	1%	10µM*	-2%	13%	?
CCOC(=O)c1ccc(NC(=O)c2ccc3c(c2)C(=O)N(Cc2cccnc2)C3=O)cc1	?	4%	-4%	-13%	35µM*	-13
CCn1c2ccccc2c2cc(CN3CCN(Cc4cc(OC)ccc4O)CC3)ccc21	-28%	3%	-40%	-13%	8%	-9
COc1ccccc1CNC(=O)COC(=O)c1ccc(Cl)c(N)c1	-9%[15.4 µM]	-5%	20%	12%	11µM*	-12
COc1ccc(N(Cc2cccs2)C(=O)COc2cccc(C)c2C)cc1	.	0%	.	.	.	-72*

Screening data (PubChem)
